# Screening results deposited in PubChem BioAssay by National Center for Advancing Translational Sciences (NCATS).
# PNC inhibitor – blocks assembly of the perinucleolar compartment | PC3M PTB-GFP, PNC prevalence imaging, 16 h; stronger effect = lower value | activity change (PNC), negative = inhibition, % at 10 µM | 3.1% of 140,000 active | AID 2417;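 active means readout at or below -70, meaning at least 70% loss of cells showing the perinucleolar compartment, a nuclear body marking cancer cells; inconclusive means readout between -30 and a set limit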;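 further: plate controls were DMSO wells for no effect and camptothecin positive control wells for full effect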
#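 Read-out is percentage of cells bearing a perinucleolar compartment, from automated 20x imaging of fixed, Hoechst-stained PC3M PTB-GFP cells. Cells were seeded 4 h, then exposed 16 h to compound (23 nl of library stock) in duplicate plates.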
# ALDH1A1 inh – blocks purified human ALDH1A1 activity. AID 1030. Potency, µM (doses to about 75.3 µM), without a hit: at the highest dose activity, negative = inhibition, most hits filed as inhibitors. Purified ALDH1A1, NADH fluorescence, propionaldehyde substrate. P00352. 7.3% of 220,000 active; active means well fitted inhibition curve with a large enough effect, not every such curve was filed as active; inconclusive means small, poorly fitted or top-dose-only effect, or another doubt; inactive means no such curve, though single readings can be large or run the other way;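 further: potency means the concentration at half of the fitted maximal effect; plate controls were no enzyme wells and a reference inhibitor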
# aGal spleen mod – alpha-galactosidase A (human) modulation; P06280; human spleen homogenate, 4MU-alpha-Gal fluorescence, 40 min; Potency, µM (series often up to 80 µM), for inactives: at the highest dose activity change, negative = inhibition, usual class: inhibitors; 0.008% of 240,000 active;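 further: potency means the concentration at half of the fitted maximal effect; 0% = enzyme with vehicle and -100% = no enzyme basal signal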
#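 Fluorogenic readout (Ex 365/Em 440 nm) of 4-methylumbelliferone released from 1 mM 4-MU-alpha-galactoside by spleen homogenate, 40 min at 37C, pH 5.0. Data normalized to no-enzyme and enzyme controls; Hill-equation AC50 from compound titrations.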
# GLA inh pH 4.5 – alpha-galactosidase A (human) inhibition, pH 4.5. purified enzyme, 4-MU-alpha-Gal fluorescence, pH 4.5. AID 1467. P06280. 230,000 tested, under 10 active. activity change, negative = inhibition, % at 105 µM;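 further: 0% = full activity with enzyme and -100% = basal without enzyme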
# Target sequence (P06280 whole entry, looked up): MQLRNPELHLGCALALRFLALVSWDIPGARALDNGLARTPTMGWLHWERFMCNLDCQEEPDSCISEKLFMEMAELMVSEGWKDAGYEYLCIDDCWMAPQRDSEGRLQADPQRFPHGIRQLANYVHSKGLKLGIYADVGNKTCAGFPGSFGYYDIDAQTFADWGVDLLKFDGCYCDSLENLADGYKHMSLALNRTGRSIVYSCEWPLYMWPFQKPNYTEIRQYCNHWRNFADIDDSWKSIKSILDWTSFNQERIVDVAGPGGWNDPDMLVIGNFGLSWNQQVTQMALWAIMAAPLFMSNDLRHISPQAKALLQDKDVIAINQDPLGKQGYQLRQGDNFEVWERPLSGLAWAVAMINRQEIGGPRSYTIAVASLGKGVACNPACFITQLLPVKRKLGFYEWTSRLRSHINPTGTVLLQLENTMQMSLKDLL
# ALOX12 inhib – blocks human 12-lipoxygenase activity | P18054 | purified 12-hLO, xylenol orange hydroperoxide absorbance | Potency, µM (titrated, usually from 57.1 µM), for the others: at the top dose activity change, negative = inhibition, hits mostly inhibitors | 0.12% of 150,000 active | AID 1452; further: potency means the concentration at half of the fitted maximal effect; nearly all actives have a fitted effect of over 55% in size
#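 Hydroperoxide formation by human 12-lipoxygenase from 40 uM arachidonic acid was followed colorimetrically via ferric-xylenol orange complex, using the 573/405 nm absorbance ratio. Enzyme concentration was 150 nM, with 30 min reaction at room temperature.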
# HPGD block – HPGD (human) dehydrogenase inhibition | P15428 | Potency, µM, inactives show at the highest dose activity change, negative = inhibition, hits mostly inhibitors | purified HPGD, NADH fluorescence kinetic, PGE2 substrate | 4.3% of 150,000 active; active means well fitted inhibition curve with a large enough effect, not every such curve was filed as active; inconclusive means small, poorly fitted or top-dose-only effect, or another doubt; inactive means no such curve, though single readings can be large or run the other way; further: potency means the concentration at half of the fitted maximal effect
# Target sequence (P15428 whole entry, looked up): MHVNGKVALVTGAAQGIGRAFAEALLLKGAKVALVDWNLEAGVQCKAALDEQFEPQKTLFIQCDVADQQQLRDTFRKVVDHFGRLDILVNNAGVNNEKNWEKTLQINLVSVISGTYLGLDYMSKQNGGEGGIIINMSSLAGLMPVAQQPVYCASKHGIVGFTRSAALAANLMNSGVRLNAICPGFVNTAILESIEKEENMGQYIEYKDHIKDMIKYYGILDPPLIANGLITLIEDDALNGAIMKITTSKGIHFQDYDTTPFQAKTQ
#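 NADH formation kinetics: reaction with 30 uM PGE2 and 1 mM NAD+ (final), 20 nM enzyme, Tris-HCl pH 8 with Tween 20, after 15 min compound preincubation at room temperature. Fluorescence change, last versus first of five reads.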
# Starred values were filed as active, the others as inactive; ? = inconclusive; nt = no result given; ! = not confirmed by another sample; [ ] = remark or other dose. A selection: hits, their analogues and other compounds. The true share with any hit is near 10%. Unless noted, the call rests on the fitted dose curve; in most records, active means well fitted curve in the direction sought with a large enough effect; inconclusive means small, poorly fitted or top-dose-only effect, or another doubt; inactive means no such curve, though single readings can be large; an effect the other way counts as inactive or inconclusive. Unless noted, on the % scale 0 is the no-effect control and ±100 the full control effect.
SMILES,PNC inhibitor,ALDH1A1 inh,aGal spleen mod,GLA inh pH 4.5,ALOX12 inhib,HPGD block
Cc1ccc(N2CC(C(=O)N/N=C/c3cccc([N+](=O)[O-])c3)CC2=O)cc1 (stereo not drawn),-83*,-14%,7%,1,1%,-18%
O=C(OCn1ncc(Cl)c(Cl)c1=O)c1ccc(C(F)(F)F)cc1,6,3.5µM*,-1%,2,0%,-8%
Cc1ccc2c(c1)CCCN2C(=O)c1cc2ccccc2oc1=O,-28,14µM*,2%,2,2%,-14%
O=C(CSc1nnc(COc2ccc(F)cc2)o1)N1c2ccccc2CCc2ccccc21,-19,3.2µM*,8%,-8,-6%,-14%
O=C(Oc1c(-c2ccccc2)c(=O)n2c3c(cccc13)CC2)c1ccc(F)cc1,nt,nt,0%,4,nt,nt
COc1ccccc1-c1nn2c(-c3ccc(C(C)(C)C)cc3)nnc2s1,9,?,6%,5,-3%,-24%
COC(=O)[C@H]1C[C@H]2CC[C@H](O)C[C@H]2N1Cc1c(F)cccc1Cl,nt,1%,6%,-2,-6%,-3%
Cc1ccc2nc(Cl)c(C3CC(c4ccco4)=NN3S(C)(=O)=O)cc2c1 (stereo not drawn),nt,nt,-1%,-14,nt,nt
CCN(CC)CCn1c(-c2ccccc2)nc2c(NCc3ccccc3)nc(C)nc21,nt,?,-5%,-22,-3%,?
CC(C)CC(NC(N)=O)C(=O)NCCc1ccc(Cl)cc1Cl (stereo not drawn),nt,3%,-9%,-9,nt,nt
CCc1oc2ccccc2c1C(=O)c1cc(Br)c(O)c(Br)c1,26,-9%[13.5 µM],-9%,8,-17%,18µM*!
COc1cccc2cc(C(=O)N3CCc4ccccc4C3)c(=O)oc12,?,0%,8%,5,1%,7.9µM*
CC(C)c1nc2sc3c(=O)[nH]c(=S)[nH]c3c2c2c1CCC2,42,?,-4%,1,-11%,16µM*
O=C(COC(=O)c1ccc2ncsc2c1)Nc1ncc(Cl)cc1Cl,-95*,-10%,1%,-20,-2%,-8%
CC1CCCN(C(=O)COc2ccc(Nc3ccccc3)cc2)C1 (stereo not drawn),nt,28µM*,-6%,-10,nt,nt
COc1cc2[nH]c(=S)n(Cc3ccco3)c(=O)c2cc1OC,-11,0.79µM*,9%,5,-1%,-12%
COc1cc2c(cc1C=O)OC(C)C2 (stereo not drawn),nt,?,5%,-2,nt,nt
O=C(O)c1cc(-c2ccc(-c3ccc(-c4cc(C(=O)O)c5cc(Cl)ccc5n4)cc3)cc2)nc2ccc(Cl)cc12,nt,?,nt,nt,-2%[11.4 µM],?
CC(=O)N1CCC(=NNS(=O)(=O)c2cccc([N+](=O)[O-])c2)CC1,-2,11µM*,-9%,-11,-7%,-14%
Cc1ccccc1C(=O)NNC(=O)c1cc(N)cc([N+](=O)[O-])c1,-25,?,4%,-1,0%,-15%
CCOC(=O)c1ccc([N+](=O)[O-])cc1NC(C)=O,-92*,12%,4%,-2,-2%,4%
COc1ccc([N+](=O)[O-])cc1N(CC(=O)O)S(C)(=O)=O,nt,32µM*,-4%,5,nt,nt
N=c1c2c(n(Cc3ccc(Cl)c(Cl)c3)c3c1CCC3)CCCC2,2,7%,13%,-3,2%,nt
CN1C(=O)C(=C2CCCCCC2)SC1=S,15,?,1%,8,-8%,-22%
COc1ccc(CNc2nc(-c3ccccc3)nn2C(=O)c2cccs2)cc1,29,25µM*,-2%,7,3%,-29%
SMILES,PNC inhibitor,ALDH1A1 inh,aGal spleen mod,GLA inh pH 4.5,ALOX12 inhib,HPGD block
COc1cccc(C=Nc2ccccc2C(=O)Nc2ccccc2)c1O,-110*,?,2%,5,-18%,?
O=C(CSc1ccc(-c2ccccc2)nn1)N1CCN(c2ccccc2)CC1,-2,22µM*,-1%,-1,2%,-9%
COc1ccc(-c2nsc(SCC(=O)NCC3CCCO3)n2)cc1 (stereo not drawn),nt,25µM*,-1%,-2,nt,nt
CCN1/C(=C/C=C/c2oc3ccc(-c4ccccc4)cc3[n+]2CC)Oc2ccc(-c3ccccc3)cc21,nt,?,0%,-21,nt,nt
CN(C)CCNc1c(N)c(=O)oc2ccccc12,nt,-9%,6%,5,nt,nt
COC(=O)CN1C(=O)C2(OCCCO2)c2cc(Br)ccc21,-4,-2%,-2%,6,-5%,-7%
CN1C(=O)/C(=C/c2ccccc2OCc2cccc(F)c2)NC1=S,28,-12%,3%,-11,0%,4.5µM*
O=C(O)Cc1cn(Cc2ccc(F)cc2)c2ccccc12,nt,-5%,-4%,11,nt,nt
CCOC(=O)c1ccc(-n2c(N)c(C(=O)NCc3ccco3)sc2=S)cc1,-21,18µM*,-9%,-12,?,28µM*
O=C(Nc1ccccc1C(=O)O)c1ccc(Br)o1,-17,4µM*,-4%,1,-8%,?
Nc1nc(-c2ccc3c(c2)NC(=O)CO3)cs1,?,3.2µM*,-10%,-11,-17%,18µM*
CCCCNC(=S)Nc1cccc2cnccc12,31,?,0%,3,1%,nt
COCc1nc2ccccc2n1CCCOc1ccccc1,-106*,-5%,0%,-1,-2%,-11%
Cc1csc2c(=O)[nH]cnc12,nt,8%,-5%,-11,nt,nt
O=C(c1ccc(Cl)s1)N1CCCC1,-19,?,7%,-1,3%,7.9µM*
CC(=C/c1ccccc1)/C=N/n1c(-c2ccncc2)n[nH]c1=S,nt,?,3%,-1,nt,nt
COc1ccc(C(=O)NNC2=CC(=O)CC(C)(C)C2)cc1OC,50,-3%,-8%,7,0%,?
COc1ccc(-n2nnc3c(SCc4ccccc4)ncnc32)cc1,-15,13µM*,-5%,1,-4%,16µM*
CCOc1ccccc1-c1ccc(C(=O)O)o1,nt,?,1%[181 µM],2,-3%[0.00818 µM],?
O=C(NCCc1ccccc1)C1CCC(CNS(=O)(=O)c2cccs2)CC1 (stereo not drawn),nt,4µM*,5%,-16,nt,nt
Cc1cc(NC(=O)CC#N)n(-c2ccccc2)n1,nt,4%,-2%,1,nt,nt
CCCCN(CC)C(=O)CSc1cc(=O)n(C)c2ccccc12,28,?,-7%,-9,-1%,7.1µM*
COC(=O)c1ccc(CNC(=O)COC(=O)CC23CC4CC(CC(Br)(C4)C2)C3)cc1,?,13µM*,-5%,7,-7%,-26%
